CD40 NFkB inh = CD40 pathway inhibition in BL2 cells; AID 1053188; inhibition, % at 10 µM; 83,000 compounds, 0.94% hits; BL2 NF-kB luciferase reporter, CD40L-induced, 4 h;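 active = mean inhibition of at least 50% with a set share of replicates also reaching that level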;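 note: 0% = neutral control wells and 100% = IKK inhibitor VII at 50 µM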
Numbers without * were called inactive; ! = repeats disagree; [ ] = dose if it differs, or a comment. Shown is part of a subset that was picked to be rich in hits.

SMILES	CD40 NFkB inh
CCCNC(=O)N1C[C@H]2[C@@H](c3ccccc31)[C@H](CO)N2Cc1ccccc1F	-5[25 µM]
Cc1ccc(CN(C)C[C@@H]2OCc3cn(nn3)CCCC(=O)N([C@H](C)CO)C[C@@H]2C)cc1	-3
C[C@@H]1CN([C@H](C)CO)C(=O)c2cccc(NS(=O)(=O)c3ccc(Cl)cc3)c2O[C@@H]1CN(C)C(=O)Nc1ccc2c(c1)OCO2	-9[25 µM]
O=C(C1CCCC1)N1C[C@@H]2N[C@H](C1)C2c1ccc(/C=C/c2ccccc2)cc1 (stereo not given in full)	49*!
CN1c2ccc(-c3cccc(F)c3)cc2[C@@H]2[C@@H](CCN2S(=O)(=O)c2cccc(F)c2)[C@@H]1CO	4
Cc1cc(C(=O)N2CCC(C(=O)O)CC2)c(C)o1	0
COCC#Cc1ccc([C@@H]2[C@@H](C#N)N(C(=O)NC3CCCC3)[C@@H]2CO)cc1	25[25 µM]
O=C(c1ccccc1)c1ccc(C(=O)N2CCCC(C(F)(F)F)C2)cc1 (stereo not given)	-2
Cc1sc2ncnc(SCc3ccco3)c2c1C	4
COc1cccc(C#Cc2ccc3c(c2)[C@H]2[C@H](CCN2S(=O)(=O)c2cccc(OC)c2)[C@H](CO)N3)c1	-14
Cc1cccc(S(=O)(=O)N2C[C@@H]3N[C@H](C2)C3c2ccc(-c3cccc(C#N)c3)cc2)c1 (stereo not given in full)	-7
N#Cc1ccc(-c2ccc3c(c2)[C@@H]2[C@@H](CCN2C(=O)C2CC2)[C@H](CO)N3)cc1	2
Cn1c(=O)c(C(=O)c2ccccc2)c(O)c2ccccc21	6
COc1ccc(NC(=O)N2C[C@@H]3N[C@H](C2)[C@@H]3c2ccc(-c3ccc(OC)cc3)cc2)cc1	63*
CO[C@H]1CC[C@H]2CCN(C)C(=O)[C@@H](C)N(C)C(=O)c3cccc(C#N)c3OC[C@H]1O2	4[25 µM]
C[C@@H]1CN([C@@H](C)CO)C(=O)c2ccccc2-c2ccccc2CO[C@@H]1CN(C)C(=O)[C@H](Cc1ccccc1)N(C)C	-3[25 µM]
CCCNc1ccc2ncc(Br)n2n1	36
N#C[C@H]1[C@@H](c2ccc(C#CC3CC3)cc2)[C@@H](CO)N1C(=O)Nc1ccc(F)cc1	2
Cc1ccc(S(=O)c2ccc([N+](=O)[O-])c3nonc23)cc1 (stereo not given)	87*
CO[C@@H]1CC[C@H]2CCN(C)C(=O)[C@@H](C)CN(C)C(=O)c3cc(C#N)ccc3OC[C@@H]1O2	-11[25 µM]
O=C(C1CCCC1)N1CC[C@@H]2[C@H](CO)Nc3ccc(C4=CCCCC4)cc3[C@@H]21	26
CCCCC(=O)Nc1ncc([N+](=O)[O-])s1	-24
COc1ccccc1S(=O)(=O)N1[C@@H]2CNC[C@H]1C2c1ccc(/C=C/c2ccccc2)cc1 (stereo not given in full)	14[25 µM]
COc1ccc(-c2cccc(NC(=O)c3ccco3)c2)nn1	-10
C[C@H](CO)N1C[C@H](C)[C@H](CN(C)Cc2ccccc2)OCc2ccccc2-c2ccccc2C1=O	11
SMILES	CD40 NFkB inh
COCC(=O)N1CCC2(CC1)CN(Cc1cc(F)ccc1F)[C@H](CO)c1c2c2ccc(OC)cc2n1C	5[25 µM]
CNc1ccc(C(=O)OCC(=O)NC(=O)NC2CCCCC2)cc1[N+](=O)[O-]	3
C[C@H]1CN([C@@H](C)CO)C(=O)c2c(c3ccccc3n2C)-c2ccccc2CO[C@@H]1CN(C)C(=O)c1ccc(F)cc1	-3
Cc1ccsc1C(=O)OCC(=O)c1cc(C)n(C)c1C	62*
Cc1cccc(S(=O)(=O)N(C)C[C@@H]2OCc3ccccc3-c3c(n(C)c4ccccc34)C(=O)N([C@H](C)CO)C[C@@H]2C)c1	15
O=C(NCCc1ccc2c(c1)OCCO2)c1cccc(S(=O)(=O)N2CCCC2)c1	43*
C[C@H](CO)N1C[C@H](C)[C@@H](CN(C)Cc2ccncc2)Oc2ccc(NS(=O)(=O)c3ccc(F)cc3)cc2CC1=O	0[25 µM]
O=C(C1CCCC1)N1CC[C@@H]2[C@H]1c1cc(C3=CCCCC3)ccc1N[C@@H]2CO	-40
C[C@@H]1CCCCO[C@@H](CN(C)C(=O)Nc2ccccc2)[C@H](C)CN([C@H](C)CO)C(=O)c2cc(NC(=O)Nc3ccccc3)ccc2O1	40[25 µM]
CC(=O)N(C)c1ccc(NS(=O)(=O)Cc2ccccc2)cc1	8
CCC(=O)N1CC[C@@H]2[C@@H](CO)Nc3ccc(-c4ccc(OC)cc4)cc3[C@@H]21	10[25 µM]
O=[N+]([O-])c1ccc(Sc2ccncn2)c([N+](=O)[O-])c1	103*
COc1ccc(CN2[C@@H](CO)[C@@H]3c4ccccc4N(C(=O)c4ccccc4)C[C@@H]32)cc1	6
COc1ccc(CN(CCC(c2ccc(F)cc2)C2CCOC(C)(C)C2)C(=O)c2ccco2)cc1 (stereo not given)	37*
O=C(COc1ccc2c(c1)OCO2)Nc1nnc(Cc2ccccc2)s1	12
C[C@@H]1CN([C@@H](C)CO)C(=O)CCCn2cc(nn2)CO[C@H]1CN(C)Cc1ccc(O)cc1	4
COCCN(C[C@H]1[C@H](c2ccccc2)[C@@H](CO)N1C(=O)C1CC1)C(C)=O	-3[25 µM]
CC(=O)[C@@]1(O)CC[C@H]2[C@@H]3C[C@H](C)C4=CC(=O)C=C[C@]4(C)[C@@]3(F)[C@@H](O)C[C@@]21C	23
